GLP-1R agonist = activates the human GLP-1 receptor; P43220; HEK293 GLP-1R CRE-luciferase, luminescence, 4-6 h; cells express a hypersensitive GLP-1R form; Potency, µM (top dose mostly 45.6 µM), for inactives: at the highest dose activation, usual class: activators; hit rate 0.007% among 380,000; note: potency is the fitted concentration of half-maximal effect; % of control where 0% means no effect
D3 ag = agonists of human D3 dopamine receptor. D3R DiscoveRx beta-arrestin cells, luminescence, 90 min. max activation, %. hit rate 0.58% among 410,000. AID 652048; in the data active = max activation above about 30%; note: 0% is about no effect
Target sequence (P35462 whole entry, looked up): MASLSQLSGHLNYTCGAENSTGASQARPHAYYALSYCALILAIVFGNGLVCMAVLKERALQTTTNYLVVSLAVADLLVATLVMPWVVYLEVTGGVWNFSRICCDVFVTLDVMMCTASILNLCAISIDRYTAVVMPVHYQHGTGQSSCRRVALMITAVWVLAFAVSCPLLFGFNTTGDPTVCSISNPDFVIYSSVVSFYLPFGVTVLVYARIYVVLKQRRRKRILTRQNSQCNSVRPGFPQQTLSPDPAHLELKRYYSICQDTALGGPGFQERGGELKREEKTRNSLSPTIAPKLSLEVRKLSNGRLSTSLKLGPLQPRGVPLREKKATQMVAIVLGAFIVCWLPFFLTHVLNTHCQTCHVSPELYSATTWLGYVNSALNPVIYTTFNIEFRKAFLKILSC
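Agonist-mode cell screen: cells plated at 1500/well and incubated overnight at 37 °C, then exposed to library compounds for 90 min at 37 °C. Detection reagent was added for 30–60 min at room temperature, and luminescence was read.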
GLP-1R inv ag = inverse agonists of human GLP-1 receptor. HEK293 GLP-1R CRE-luciferase, luminescence, 24 h; GLP-1R form is constitutively active. Potency, µM (top dose mostly 38.3 µM), without a hit: at the top dose activity change, negative = inhibition, most hits filed as inhibitors. hit rate 1.6% among 410,000; note: potency is the fitted concentration of half-maximal effect; % is set by controls: 0 for no effect and ±100 for the full control effect; nearly all actives have a fitted effect of over 55% in size
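Readout was luciferase luminescence, measured 12 min after detection reagent at room temperature. Beforehand, GLP-1R reporter HEK293 cells had sat 12 h, then received compounds for 24 hr at 37 deg C.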
D3 antag = antagonists of human D3 dopamine receptor; AID 652054; max response, negative = inhibition, %; D3R cells, DiscoveRx beta-arrestin luminescence, antagonist mode; stronger effect = lower value; P35462; hit rate 2.5% among 360,000; in the data active = max response below about -50%; inconclusive = no clear call, values can overlap the other calls; note: % is set by controls: 0 for no effect and ±100 for the full control effect
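Cells plated overnight at 1500 cells/well, then exposed to library compounds with dopamine controls for 90 minutes at 37 degrees C. DiscoveRx reagent added for 30–60 minutes at room temperature; luminescence read, quantitative HTS format.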
* hit, by the source's call; ? = inconclusive; / = no result shown; ! = not confirmed by another sample; [ ] = another dose, or the depositor's remark. Only some compounds are listed: those with a hit (about 4.3% of all), similar ones and a draw of the others. Unless noted, calls come from the whole dose curve; as a rule, active = well fitted curve in the direction sought with a large enough effect; inconclusive = small, poorly fitted or top-dose-only effect, or another doubt; inactive = no such curve, though single readings can be large; an effect the other way counts as inactive or inconclusive.

SMILES | GLP-1R agonist | D3 ag | GLP-1R inv ag | D3 antag
Cc1cccc(NC(=S)NNC(=O)c2cccc([N+](=O)[O-])c2)c1 | 0.9% | -8.1 | -3.2% | -2.9
CCOc1ccccc1CNC(=O)c1cc(-c2ccc(Cl)s2)nc2ccccc12 | / | 6.5 | -1.8% | /
Cc1ccc2nc(-c3cccc(NC(=O)c4cccc5ccccc45)c3)oc2c1 | / | 2.6 | -11.1% | /
CC(C)Oc1ccc(C(=O)N(Cc2ccco2)Cc2cccs2)cc1 | / | 0.3 | ? | /
Cc1ccc(C)c(N2CCN(CCCNC(=O)Cn3c(=O)c4cccn4c4cccnc43)CC2)c1 | -4.7% | -21.8 | ? | -98.2*
COc1ccccc1-c1noc(-c2ccc(N3CCN(C)CC3)c([N+](=O)[O-])c2)n1 | / | -28.6 | -19.1% | /
NC(=O)c1cccn1Cc1ccccc1Cl | 0.5% | -0.2 | 5.1% | -76.7*
CCOC(=O)c1ccc(NC(=O)c2csnn2)cc1 | / | 1.7 | 8.8% | /
CCCCn1nnnc1C(c1cc2ccccc2o1)N1CCCC1 (stereo not given) | 18.0% | -0.2 | -17.3% | -13.3
Cc1cccc(C)c1OCCn1c(CCNC(=O)C2CCCCC2)nc2ccccc21 | / | -25.1 | ? | /
CCCN1CC=C2C(C#N)=C(N)C(C#N)(C#N)C(c3cccc(OC)c3OC)C2C1 (stereo not given) | 3.3% | 3.3 | 0.6% | ?
CO/N=C(\C(=O)N[C@@H]1C(=O)N2C(C(=O)[O-])=C(C[n+]3cccc4c3CCCC4)CS[C@H]12)c1csc(N)n1 | -1.6% | / | / | /
OC1(c2ccc3c(c2)OCO3)CCN(Cc2ccc(F)cc2)CC1 | 8.2% | -14.5 | 0.4% | -98.9*
O=C(NC(=S)Nc1ccc(CN2CCOCC2)cc1)c1cccc([N+](=O)[O-])c1 | 11.1% | -17.8 | 1.4% | 0.0
OC(CN1CCN(c2ccccn2)CC1)Cn1c2ccc(Cl)cc2c2cc(Cl)ccc21 (stereo not given) | 0.9% | 45.3* | ? | 52.0
OCC1(Cc2ccccc2)CCCN(Cc2ccc(-c3ccco3)cc2)C1 (stereo not given) | 1.0% | -20.2 | ? | -90.4*
COC(=O)c1cccc(C(=O)Nc2ccc(F)cc2)n1 | 0.3% | -1.5 | -19.0% | -62.1*
COc1ccc(Nc2ccc3c(c2)=NC2(CCCCC2)[N+]=3[O-])cc1 | -11.6% | -0.2 | ? | -67.9*
O=C(NNc1cc(Cl)ccc1Cl)C1CCC1 | 5.2% | -2.0 | 3.16µM* | 0.4
Cc1cccc(N2CCN(C(c3ccccc3)c3nnc(-c4ccccc4Cl)o3)CC2)c1C (stereo not given) | / | 3.2 | ? | /
CCN1CCN(c2cc(C)c3cc(NC(=S)NCCCN4CCc5ccccc5C4)ccc3n2)CC1 | 17.9% | -20.2 | ? | -87.2*
CCOc1ccc(OCC(O)CN2CCc3ccccc3C2)cc1 (stereo not given) | -7.9% | 0.6 | ? | -98.0*
c1ccc(-c2ccccc2OCCCN2CCCCCC2)cc1 | -6.3% | -1.3 | ? | ?
COc1cc(C)c(C(C)C)cc1S(=O)(=O)NC1CC(C)(C)NC(C)(C)C1 | 12.6% | -5.8 | ? | 5.3
CC(C)CC1Nc2ncnc(N3CCN(c4ccccc4)CC3)c2N(Cc2ccc(Cl)cc2)C1=O (stereo not given) | 0.3% | -9.9 | ? | -23.1
SMILES | GLP-1R agonist | D3 ag | GLP-1R inv ag | D3 antag
COc1ccccc1CNC(=O)c1ccc2c(c1)nc(C)n2-c1cccc(C)c1 | / | -19.0 | 7.9% | /
CC(C)c1ccc(OCC(=O)NCCS(=O)(=O)N2CCN(c3ccc(F)cc3)CC2)cc1 | / | 6.1 | 2.4% | /
Cn1c(CN2CCCC2)nc2cc(NS(=O)(=O)c3ccc(Cl)cc3)ccc21 | -2.3% | -18.7 | 3.98µM* | -103.8*
COc1cc(/C=C2\CC/C(=C\c3cc(OC)c(O)c(OC)c3)C2=O)cc(OC)c1O | -14.7% | -7.7 | -20.4% | -73.6*
O=C(CCC1N=C2c3ccccc3N=C(SCc3ccccc3F)N2C1=O)NCc1ccc(F)cc1 (stereo not given) | / | -15.5 | 9.5% | /
Cc1ccc(N2C(=O)c3[nH]nc(-c4ccc(Cl)cc4)c3C2c2ccc(F)cc2)cc1 (stereo not given) | -6.1% | 4.9 | ? | /
COC(=O)c1cc(C)nc2c1C(=O)C(=O)C=C2N1CCOCC1 | -10.6% | 0.0 | ? | -100.1*
COc1ccc(Br)cc1CNC(=O)CCc1cn(Cc2ccc(C)cc2)c2ccccc12 | / | 4.0 | -17.3% | /
O=C(c1ccc2c(c1)N(Cc1cccc(Cl)c1)C(=O)c1ccccc1S2(=O)=O)N1CCCCCC1 | / | -8.6 | ? | /
Cc1ccc(NC(=S)NC(=O)C2CC2)cc1Cl | -5.6% | -10.2 | 10µM* | 3.2
COc1ccc(/C(N)=N/OC(=O)CCCN2C(=O)c3ccccc3C2=O)cc1OC | 17.0% | 40.6* | 19.2%[7.66 µM] | -7.8
COc1cc(CN2CCCC(C(=O)c3ccc(C(C)(C)C)cc3)C2)cc(OC)c1O (stereo not given) | 4.2% | -21.6 | ? | -58.6*
Cc1cccc(COC[C@H](Cc2ccccc2)N2CCN(C(=O)c3ccc(C(F)(F)F)cc3)CCC2=O)c1 | 5.2% | -1.8 | ? | -5.1
COc1ccc(OCC(=O)Nc2cc(-c3nn(C)c(=O)c4ccccc34)ccc2OC)cc1 | 11.3% | 4.4 | 51.0% | -62.5*
CCCC(=O)NC(=S)c1c(C)n(C)n(-c2ccccc2)c1=O | 5.0% | 38.1* | 36.4% | 71.5
CC(=O)Nc1nonc1-c1nnc(SCc2ccc(F)cc2Cl)n1C | / | -2.6 | 16.1% | /
COc1ccc(C(=O)C2CCCN(Cc3sc(N4CCCC4)nc3Cl)C2)c(OC)c1 (stereo not given) | -4.1% | -20.3 | ? | -65.1*
Cc1cccc(C)c1-n1nnnc1C(c1ccnc2ccccc12)N1CCCC1 (stereo not given) | 1.5% | -10.4 | 19.7% | -56.2*
CC(=O)CC/C=C(\C)CC/C=C(\C)CC/C=C(\C)CCC=C(C)C | / | -4.7 | / | /
CCN1C(N(C)CCc2cccs2)=N[C@@H](c2ccccc2)C(C(=O)OC)=C1C | -0.4% | -19.4 | 8.7% | 0.4
Cc1ccc(S(=O)(=O)NNc2nc3ccccc3nc2C(F)(F)F)cc1 | 3.1% | 0.5 | -27.4% | -54.5*
CCn1c(-c2nn(C)c(C)c2Cl)n[nH]c1=S | 3.8% | -4.5 | 48.6% | -8.6
CCOC(=O)C1(CC2CC2)CCN(Cc2ccc3cccc(F)c3n2)CC1 | 1.2% | -19.0 | ? | -95.6*
N#CC1=C(N)C(C#N)(C#N)C(c2cccnc2)C2CN(C(=O)OCc3ccccc3)CC=C12 (stereo not given) | -3.9% | -6.4 | 66.1% | -74.3*
Cc1ccc(CN(C(=O)COc2cc(C)c(Cl)c(C)c2)c2ccccn2)o1 | / | -0.7 | ? | /
SMILES | GLP-1R agonist | D3 ag | GLP-1R inv ag | D3 antag
CC1=NN(c2nc(C)cc(C)n2)C(=O)C1CCC(C)C (stereo not given) | 27.4% | -3.4 | -13.6% | -60.0*
CCOC(=O)/C=C/S(=O)(=O)c1ccc(NC(C)=O)cc1 | -16.4% | -5.6 | ? | -75.8*
CN1CCN(C2=Cc3cc(Cl)ccc3Sc3cc(F)ccc32)CC1 | -15.6% | -19.5 | ? | -8.4
COc1ccc(C(CNC(=O)c2cccc(S(=O)(=O)Nc3ccc(C)cc3)c2)N2CCCCC2)cc1 (stereo not given) | 0.5% | -32.7 | ? | -63.9*
Cc1cc(Nc2cccc(Cl)c2)nc2ccc(NC(=O)c3cncc(Br)c3)cc12 | -5.1% | -9.9 | 2µM* | /
CN(CC(=O)Nc1cc([N+](=O)[O-])ccc1Cl)Cc1ccc(Br)cc1 | 7.2% | -15.2 | -27.8% | -85.3*
CC1CCCN(S(=O)(=O)c2cccc(C(=O)NCc3ccco3)c2)C1 (stereo not given) | 8.3% | 5.9 | -7.2% | ?
COc1ccc(OC)c(NC(=S)N2CCC(C(O)(c3ccccc3)c3ccccc3)CC2)c1 | -4.0% | -4.7 | ? | -0.3

High-throughput results as filed in PubChem.
